# Results: PubChem BioAssay AID540333 (Southern Research Specialized Biocontainment Screening …, 2011)
# Hit rate of the full screen: of about 10,000 compounds, about 320 (3.2%) were called active. Only a selection was taken, and actives are over-represented in it overall. Values without a mark were called inactive. Rule as the data show it: active = CPE inhibition mostly above about 9.1% (no sharp cut-off); inactive = mostly below about 7.2%.
# Assay: antivirals protecting cells from dengue CPE – CPE readout, HTS (AID 540333)
# Conditions: Dengue virus CPE inhibition in host cells, at 20 µM; hits give high values
row,Compound,CPE inhibition
1,O=C(NCc1nnc(SCc2ccccc2)n1-c1ccc(F)cc1)C12CC3CC(CC(C3)C1)C2,15.9% (active)
2,CCOc1cc(/C=N/NC(=O)CSc2nncn2C)ccc1OC(=O)c1ccc(Cl)cc1,1.75%
3,COc1cc(OC)cc(-c2c(-c3cccs3)c3cc(-c4ccc5[nH]ccc5c4)ccc3n2C)c1,4.79%
4,O=C(CON=C1c2ccccc2-c2ccccc21)NC12CC3CC(CC(C3)C1)C2,6.95%
5,O=C(CCC(=O)N1CCN(S(=O)(=O)c2ccc(Cl)cc2)CC1)NCc1ccccc1,0.355%
6,COC(=O)Nc1nnc(/C=C/c2ccc(OC)cc2)s1,6.99%
7,CCCOP(=O)(c1ccc(N(C)C)cc1)C(Nc1ccccc1)c1ccc(N(C)C)cc1 (configuration not stated),0.64%
8,Cc1ccc(C(=O)OC(C(=O)Nc2ccc(Cl)cc2C(F)(F)F)c2ccccc2)cc1 (configuration not stated),7.33%
9,O=C(N/N=C/c1ccccn1)C12CC3CC(CC(C3)C1)C2,inactive
10,CC1CCCC(NC(=S)NC(=O)c2ccccc2Br)C1C (configuration not stated),21.1% (active)
11,O=Cc1ccc(OC2OCCOC2Oc2ccc(C=O)cc2)cc1 (configuration not stated),15.4% (active)
12,CCn1c(SCc2nc3scc(-c4ccccc4)c3c(=O)[nH]2)nnc1-c1cccs1,inactive
13,Cc1ccc(C)c(NC(=O)CSc2nnc(-c3n[nH]c4ccccc34)o2)c1,0.235%
14,Cc1ccccc1-c1ccc(C(=O)NCc2ccccc2)o1,inactive
15,CCOc1ccc(CSC(=N)N)cc1,0.245%
16,CN(C)c1ccc(/C=N/NC(=S)NCc2ccco2)cc1,0.335%
17,O=C(COC(=O)c1ccccc1-c1nc2ccccc2s1)NC1CCS(=O)(=O)C1 (configuration not stated),inactive
18,Cc1ccc(NC(=O)c2cccs2)cc1S(=O)(=O)Nc1cccc(Cl)c1,7.68%
19,COc1ccc(NCc2nnc(SCC(=O)Nc3nc(-c4ccccc4)cs3)n2-c2ccccc2)cc1,inactive
20,COc1ccc(N=Cc2cc3c(cc2O)OC(N)=C(C#N)C3c2ccccc2)cc1 (configuration not stated),13.1% (active)
21,Cc1ccc(C)c(N(CC(=O)Nc2ccccc2C(=O)NCc2ccco2)S(=O)(=O)c2ccccc2)c1,0.06%
22,CCC1Nc2ncnc(N3CCOCC3)c2N(Cc2ccc(Cl)cc2)C1=O (configuration not stated),0.26%
23,CCCCn1c(-c2ccco2)n[nH]c1=S,1.02%

row,Compound,CPE inhibition
1,CCn1cc([N+](=O)[O-])c(C(=O)N2N=C(c3ccc(OC)cc3OC)CC2c2ccccc2O)n1 (configuration not stated),0.7%
2,COC(=O)Cc1ccc(NC(=S)NCc2ccc(Cl)cc2)cc1,inactive
3,CN(C)S(=O)(=O)n1cnc([C@@H]2[C@H]3C(=O)OC[C@@H]3C[C@@]23N=CN(Cc2ccccc2)C3=O)c1,0.215%
4,COc1ccc2[nH]c(O)c(N=NC(=N)N)c2c1,0.45%
5,O=C(NC(=S)Nc1ccc(Cc2ccncc2)cc1)c1ccccc1,0.355%
6,COc1ccc(/C=C/C(=O)c2cc(F)ccc2OC(=O)c2ccccc2C)cc1OC,inactive
7,Cc1cc(C(=O)NCC(=O)OCC(=O)N(C2CCCCC2)C2CCCCC2)ccc1[N+](=O)[O-],inactive
8,O=C(CN1CCN(c2ccccc2)CC1)Nc1ccccc1Sc1ccccc1,15.7% (active)
9,COc1ccc(/C=C2/C(=O)N(Cc3ccccc3)N=C2C)cc1,inactive
10,Cc1ccc(C)c(S(=O)(=O)Nc2nc(C)c(C(=O)Nc3ccccc3)s2)c1,inactive
11,O=C(NCc1ccccc1)c1onc(CSc2ccc(F)c(F)c2)c1C(=O)NCc1ccccc1,0.575%
12,O=C(O)CCCCCN1C(=O)/C(=C\c2ccncc2)SC1=S,14.8% (active)
13,CCC1Nc2ncnc(N3CCOCC3)c2N(Cc2ccc(Br)cc2)C1=O (configuration not stated),inactive
14,Cc1ccc(C)c(Nc2ncnc(N)c2[N+](=O)[O-])c1,6.21%
15,COC(=O)N(NC(=O)C(O)(c1ccccc1)c1ccccc1)c1ccc(C)cc1,61.4% (active)
16,O=C(C[n+]1cc(-c2ccccc2)n2c1CCC2)Nc1nc(-c2ccc(F)cc2)cs1,17% (active)
17,COc1ccc2c(c1)OC[C@H]1[C@H]2N2C(=O)CN(Cc3ccc(F)cc3)C(=O)[C@@]2(C)[C@H]1c1ccccc1,12.2% (active)
18,C[C@]1(C(=O)NCCc2c[nH]c3ccccc23)C=C[C@@H](Cc2ccccc2)N1C(=O)c1ccccc1,19.4% (active)
19,O=C(CN1CCCCCCC1)N/N=C/c1ccccc1F,0.805%
20,O=C1NC(c2ccc(-c3ccccc3[N+](=O)[O-])o2)C(C(=O)c2ccc(Cl)cc2)C(O)(C(F)(F)F)N1 (configuration not stated),30.5% (active)
21,O=S(=O)(Nc1cccc2c1CCCC2)c1ccc(Cl)cc1,21.1% (active)
22,CCOC(=O)/C=C/C(=O)OCC(=O)NC(c1ccccc1)c1ccccc1,0.285%
23,Cc1ccc(NP(=O)(c2ccc(N(C)C)cc2NC(=O)c2cccs2)N2CCOCC2)cc1 (configuration not stated),2.19%

row,Compound,CPE inhibition
1,CC(=O)Nc1cccc(Oc2ncnc3scc(-c4ccc(C(C)C)cc4)c23)c1,15% (active)
2,CC(C)CN(C(=O)CSc1nn(-c2ccc(Cl)cc2)c(=S)s1)C1CCS(=O)(=O)C1 (configuration not stated),2.1%
3,CC(Sc1nc(-c2ccccc2)cc(C(F)(F)F)n1)C(=O)Nc1ccc2c(c1)OCO2 (configuration not stated),3%
4,S=C(Nc1ccccc1Oc1ccccc1)Nc1cccc(Cl)c1Cl,12.8% (active)
5,Cc1cc(C)c2[nH]c(=O)c(CN(Cc3cccs3)C(=S)NCc3ccco3)cc2c1,4.37%
6,O=C(c1ccc(COc2ccc(Br)cc2)o1)N1N=C(C(F)F)CC1(O)C(F)F (configuration not stated),2.42%
7,COc1ccc(C2=NN(C(=O)CSc3nc4ccccc4s3)C(c3ccc(OC)cc3)C2)cc1 (configuration not stated),2.96%
8,O=C(NN1C(=O)/C(=C\c2cccnc2)SC1=S)C(c1ccccc1)c1ccccc1,inactive
9,O=C(NCCc1nc2ccccc2[nH]1)/C(=C/c1ccc2c(c1)OCO2)NC(=O)c1ccccc1,inactive
10,CCNc1ccc(C(=O)OCC(=O)NCc2ccc(C)cc2)cc1[N+](=O)[O-],0.91%
11,C=CCOC(=O)C1=C(C)NC(SCC(N)=O)=C(C#N)C1c1cccs1 (configuration not stated),0.32%
12,COc1ccc(Cc2nnc(NC(=O)CSc3ccc(C)cc3)s2)cc1,0.25%
13,COc1ccc([C@H]2CC(=O)C=C(/C=C/c3ccccc3)C2)cc1OC,0.185%
14,O=c1nc2s/c(=C\c3ccc(-c4ccccc4[N+](=O)[O-])o3)c(=O)n2nc1-c1ccccc1,inactive
15,Cc1ccc(S(=O)(=O)N/N=C2/CCCCC2C2CCCCC2)cc1[N+](=O)[O-] (configuration not stated),0.01%
16,CCOC(=O)[C@@H]1[C@H]2COc3ccccc3[C@H]2N2C(=O)N(c3cccc(Cl)c3)C(=O)[C@]12C,0.045%
17,CC(C)(Oc1ccc(Cl)cc1)C(=O)N(Cc1ccccc1)c1ccccn1,11% (active)
18,COc1ccc(C2CC(=O)C3=C(C2)Nc2ccccc2NC3c2coc3ccccc3c2=O)cc1OC (configuration not stated),51.7% (active)
19,Cc1nn(-c2ccccc2)c(Cl)c1/C=N/NC(=O)c1cccnc1,4.37%
20,Cc1ccc(/C=C2\SC(=S)N(CCCC(=O)Nc3nccs3)C2=O)cc1,0.46%
21,c1ccc2sc(Nc3nc4cc5c(cc4s3)OCO5)nc2c1,0.275%
22,COC(=O)C1=C(NC(=O)COc2ccc3ccccc3c2)CCS1,1.12%
23,CC(=O)Nc1ccc(OCC(O)CN2CCCCC2C)cc1 (configuration not stated),0.255%

row,Compound,CPE inhibition
1,CCN(CC)S(=O)(=O)c1ccc(C)c(NC(=S)NNC(=O)C2CC2)c1,0.73%
2,COC(=O)C1=NN[C@H](C(=O)OC(C)(C)C)[C@H]1c1ccccc1,inactive
3,COc1ccc([C@@H]2[C@@H]3C(=O)N(C(C)(C)C)C(=O)[C@@H]3[C@]3(C)C(=O)N(c4cccc(Cl)c4)C(=O)N23)cc1,0.865%
4,Cc1ccc(Nc2ccc(C(=O)NCCc3ccccc3)cn2)cc1,0.525%
5,COc1ccc(NC(=O)CN2C(=O)C(c3ccccc3)=NC23CCCCCC3)cc1OC,0.935%
6,Cc1ccc(C2CC(=O)C=C(NCC(C)C)C2)cc1 (configuration not stated),inactive
7,COC(=O)CNC(c1ccccc1)c1cc(Br)ccc1NC(=O)CNC(=O)OCc1ccccc1 (configuration not stated),16.5% (active)
8,Nc1c(C(=O)c2ccc(Cl)cc2)sc2nc3c(cc12)CCC3,7.59%
9,O=C(/C=C/c1ccc(Cl)cc1Cl)NCCSCc1ccccc1,0.45%
10,C=CCNC(=O)C12CCC(C)(C(=O)C1Br)C2(C)C (configuration not stated),0.36%
11,O=C(Nc1nc(-c2ccc(Oc3ccccc3)cc2)cs1)C1=COCCO1,10.7% (active)
12,CCOc1ccc(Oc2c(/C=N/NC(=O)COc3ccccc3OC)c(C)nn2-c2ccccc2)cc1,inactive
13,O=C(COC(=O)CNS(=O)(=O)c1cccc(Br)c1)Nc1ccccc1Sc1ccccc1,inactive
14,CCOc1ccc(C(=O)Nc2cc(-c3nc4ccccc4[nH]3)ccc2Cl)cc1[N+](=O)[O-],inactive
15,O=C(N=C1c2ccccc2CN1c1ccccc1)c1cccc([N+](=O)[O-])c1,inactive
16,Cc1nc2ccccc2c(-c2ccccc2)c1CC(=O)O,0.655%
17,CC[C@@]12C(=O)N(c3ccccc3)C(=O)N1[C@H](c1ccc(Br)cc1)[C@@H]1C(=O)N(C(C)(C)C)C(=O)[C@@H]12,5.79%
18,CC(C)COP(=O)(c1ccc(N(C)C)cc1)C(Nc1ccccc1)c1ccccc1 (configuration not stated),29.1% (active)
19,Cc1cccc(CSC(Nc2ccc(F)cc2)=C(C#N)C#N)c1,0.46%
20,O=C(/C=C/c1ccc(Cl)cc1Cl)N(Cc1ccccc1)C1CCS(=O)(=O)C1 (configuration not stated),38.5% (active)
21,COc1ccc(NS(=O)(=O)c2ccc3nc(COc4ccc(Cl)c(C)c4)[nH]c3c2)cc1,1.16%
22,CCCc1nc2c(c(=O)c3ccccc3n2C)c(=O)n1-c1ccc(F)cc1,1.89%
23,CCN(CC)S(=O)(=O)c1cc(NC(=O)COc2ccc(C#N)cc2OC)ccc1C,inactive
